# The entries come from a sample that favours hits as a whole.
# Lassa entry inh: inhibitors of Lassa virus binding or cell entry. Potency, µM (top dose mostly 37.9 µM), inactives show at the highest dose activity change, negative = inhibition, hits mostly inhibitors. Lassa virus pseudotype entry inhibition, cell reporter. AID 540256. 300,000 compounds, 1.2% hits; calls by dose curve; tested in HEK293 cells; also: potency is read from the fitted curve at half-maximal effect; % is scaled to controls: 0 for no effect and ±100 for the full control effect; nearly all actives have a fitted effect of over 50% in size
# VACV Venus inh: inhibitors of vaccinia virus (Venus reporter); Vaccinia virus Venus reporter expression, fluorescence; AID 720580; 330,000 compounds, 0.46% hits; Potency, µM (top dose mostly 36.5 µM), without a hit: at the top dose activity change, negative = inhibition, usual class: inhibitors; calls by dose curve; tested in A549 cells; also: potency is read from the fitted curve at half-maximal effect; % is scaled to controls: 0 for no effect and ±100 for the full control effect; nearly all actives have a fitted effect of over 30% in size
# VACV mCherry inh: inhibitors of vaccinia virus infection (mCherry reporter signal) | Vaccinia virus mCherry reporter infection, fluorescence | Potency, µM (titrated, usually from 36.5 µM), inactives show at the top dose activity change, negative = inhibition, usual class: inhibitors | 310,000 compounds, 0.63% hits | AID 720579; calls by dose curve; tested in A549 cells; also: potency is read from the fitted curve at half-maximal effect; % is scaled to controls: 0 for no effect and ±100 for the full control effect; nearly all actives have a fitted effect of over 35% in size
# MARV entry inh: blocks Marburg virus binding to or entry into cells. Marburg virus pseudotyped entry inhibition, cell reporter. Potency, µM (titrated, usually from 37.8 µM), for the others: at the highest dose activity change, negative = inhibition, most hits filed as inhibitors. 300,000 compounds, 1.8% hits. AID 540276; calls by dose curve; tested in HEK293 cells; also: potency is read from the fitted curve at half-maximal effect; % is scaled to controls: 0 for no effect and ±100 for the full control effect
# CHX counter: affects cycloheximide protein synthesis inhibition readout, counter-screen; AID 2314; cell reporter, cycloheximide protein synthesis inhibition counterscreen; max response, %; 300,000 compounds, 12% hits; in the data active = max response mostly above about 13%, no sharp cut-off; inactive = mostly below about 14%; also: read at 38.3 µM for the half of the compounds with a filed dose; 0% is about no effect
# Shiga inhibitor: blocks Shiga toxin action in Vero cells; 290,000 compounds, 9.2% hits; inhibition, % at 38.7 µM; AID 2315; Vero cells, Shiga toxin protein synthesis inhibition reporter; in the data active = inhibition mostly above about 28%, no sharp cut-off; inactive = mostly below about 43%; also: 0% is about no effect
# Starred values were filed as active, the others as inactive; i = inactive; ? = inconclusive; . = no result shown; + = active, no number; [ ] = dose if it differs, or a comment.
SMILES,Lassa entry inh,VACV Venus inh,VACV mCherry inh,MARV entry inh,CHX counter,Shiga inhibitor
NS(=O)(=O)c1ccc(NC(=O)C2Cc3ccccc3CN2C(=O)c2ccco2)cc1 (stereo unspecified),-10%,-7%,i,1%[46.1 µM],-6,15
CC(NC(=O)/C=C/c1ccco1)c1nc2ccccc2n1Cc1c(Cl)cccc1Cl (stereo unspecified),-1%,-17%,-23%,-18%,22*,44*
Cc1ccccc1CSc1nnc(-c2ccccn2)n1C,?,-11%,i,?,26*,90*
CCCc1cc(C(=O)Nc2nccs2)cs1,43%[14.3 µM],-14%,-9%,?,57*,60*
COc1cc(CN2CCC3(CCC(CNC(=O)c4cc(C)nn4C)O3)CC2)ccc1F (stereo unspecified),.,-21%,i,.,.,.
C(=Cc1c[nH]c2ccccc12)c1ccc2ccccc2n1,?,-10%,0.71µM*,2.2µM*,.,.
CCC(=O)Nc1ccc2c(c1)nc1n2CCSC1,7%,.,.,?,14,-2
Cc1ccc2oc(=O)c3cc(C(=O)N4CCN(C)CC4)sc3c2c1,.,2%,0%,.,1,-5
CC1=CC(C)(C)N=C(Nc2ccc(C)cc2)S1,17%,-25%,-12%,?,50*,44
N#Cc1nc(COc2ccccc2)oc1N1CCCCC1,.,-2%,-10%,.,51*,83*
Cc1ccccc1Cn1c(C)c(CNCc2ccccc2)c(C(=O)O)c1C,-3%[46.1 µM],10%,5%,3%[46.1 µM],.,.
Cc1ccc(S(=O)(=O)NCC(=O)N/N=C/c2ccccc2O)cc1,7.3µM*,?,?,?,-4,11
CCn1ncc(NC(=S)Nc2ccc3c(c2)OCO3)c1C(N)=O,8%,1%,-19%,-14%,15*,68*
Cc1cc2ncn(/N=C/c3ccc4c(c3)OCO4)c2cc1C,0%,-6%,-7%,4%[46.1 µM],18*,76*
CCN(Cc1cn2cccnc2n1)C1CCCCC1,5%[46.1 µM],-10%,-3%,10%[46.1 µM],-4,13
CC(C)(C)OC(=O)N1CCC(c2c(C(=O)NCc3ccco3)cnn2-c2ccccc2)CC1,-22%[46.1 µM],-12%,-5%,.,.,.
CC1c2ccccc2N(S(=O)(=O)c2ccccc2)C1C (stereo unspecified),?,-29%,-28%,3.5µM*,.,.
COc1cc(Cl)c(CN2CCCC(CO)(Cc3ccccc3F)C2)cc1OC (stereo unspecified),?,-29%,-27%,2.8µM*,-2,-6
COC(=O)c1ccc(NC(=O)Nc2ccc(F)c(Cl)c2)cc1,0%,.,.,4%,28*,49*
COc1ccc(NC(=O)CSc2nc(N)c3cc4c(nc3n2)CCCC4)cc1,?,-29%,-21%,?,47*,61*
CC(NS(=O)(=O)c1ccccc1)C1COc2ccccc2O1 (stereo unspecified),-11%,-1%,.,-4%,31*,2
Cn1c(=O)[nH]c(=O)c2c1nc(SCC(=O)O)n2Cc1ccccc1,.,.,.,.,-5,-6
CC(=O)c1ccc(N2CCN(CC(O)COC(c3ccccc3)c3ccccc3C)CC2)cc1 (stereo unspecified),0%,-13%,?,?,-2,-1
COc1cccc(/C=N/n2cnc3ccccc32)c1OC,0%,.,.,?,31*,71
CC(C)N(Cc1ccccc1)C(=O)COC(=O)c1c(F)cccc1F,0%[46.1 µM],1%,i,-14%[46.1 µM],.,.
SMILES,Lassa entry inh,VACV Venus inh,VACV mCherry inh,MARV entry inh,CHX counter,Shiga inhibitor
O=C(N/N=C/CCc1ccccc1)C1CCCCC1,5%,1%,i,-18%,8,26
Cc1cc(OCc2cn3cccnc3n2)ccc1Cl,?,-17%,-26%,?,71*,65*
S=C(NNc1ccnc2cc(Cl)ccc12)Nc1ccccc1Cl,?,-28%,-14%,?,23*,52
COC(=O)c1cc(S(=O)(=O)N2CCOCC2)c(Cl)cc1N1CCOCC1,-8%,.,.,0%,-4,4
COc1ccccc1C1CC(c2ccccc2)Nc2ncnn21 (stereo unspecified),-17%,.,.,-17%,-3,-10
Cc1cc(=O)[nH]c(NN=Cc2c(Cl)cccc2Cl)n1,17%,-13%,-9%,21%,.,.
Cc1noc(C)c1-c1ccc2ncnc(NCc3cccc(Cl)c3)c2c1,.,.,.,.,7,9
O=C(NC(=S)Nc1ccc(N2CCN(C(=O)c3ccccc3)CC2)cc1)c1cccs1,?,-24%,-30%,?,-4,-9
O=C(Nc1nc2ccsc2c(=O)s1)C1CCC1,?,-9%,-14%,-6%,41*,55*
Cn1ccc(C(=O)N2CCCc3ccccc32)n1,9%,-13%,.,8%,-2,-3
CCN(CC)C(=O)c1cc(-c2ccc3c(c2)OCO3)on1,?,-19%,-10%,?,62*,77*
Cc1ccsc1/C=N/NC(=O)c1ccc(-n2cccc2)cc1,7%,-11%,-4%,?,33*,66*
N/C(=N\OC(=O)c1ccc([N+](=O)[O-])cc1)c1cccnc1,11%,-2%,i,8%,14*,117*
CCSc1nnc(NC(=O)[C@@H](NC(=O)c2ccccc2F)C(C)C)s1,0%,0%,i,10%[46.1 µM],8,12
Cc1nc(N)sc1-c1csc(Nc2ccc(Cl)cn2)n1,-9%,.,.,?,24*,48*
CCOc1cc(C(=O)N=c2sccn2C)ccc1OC(F)F,.,.,.,.,35*,71
COc1ccc(/C(N)=N/OC(=O)c2cccs2)cc1,.,.,.,.,41*,57*
CC(C)C(=O)Nc1cccc(-c2nc3ncccc3o2)c1,.,.,.,.,10,.
O=C(CNC(=O)c1ccco1)Nc1ccc2c(c1)OCCO2,?,-12%,-4%,?,.,.
COc1cccc(NC(=O)[C@H](NC(=O)[C@@H]2Cc3ccccc3CN2)c2ccccc2)c1,.,.,.,.,30*,38
Cn1nccc1C(=O)N(CCN1CCCCC1)CC1CCCN(C2CCCC2)C1 (stereo unspecified),0%,-4%,-10%,?,23*,23
O=C(Nc1cccc2cccnc12)c1ccc(-c2cccc(Cl)c2)o1,-1%[46.1 µM],3%,2%,0%[46.1 µM],.,.
CCOCC(=O)Nc1cccc(C(=O)OCC)c1,-18%,7%,.,-2%[46.1 µM],2,-2
O=C(C1CCCCC1)N1CCN(c2ccnc3cc(Cl)ccc23)CC1,7.9µM*,-12%,-25%,?,-10,-9
CCOc1ccc(C(=O)Nc2ccc3oc(-c4cccnc4)nc3c2)cc1,-13%[46.1 µM],-11%,i,2%[46.1 µM],.,.
Cc1cc(=O)[nH]c(SCC(=O)N2CCCc3ccccc32)n1,15%,-6%,-16%,17%,-3,14
O=c1[nH]c(SCc2ccccc2)nc2c1CCCC2,12%[46.1 µM],-17%,-17%,?,.,.
Cc1cc(N2C(=O)C(O)=C(C(=O)c3ccc(C)o3)C2c2cccs2)no1 (stereo unspecified),-13%,-19%,-10%,-5%,1,7
